# Results: PubChem BioAssay
# Active and inactive are the calls of the source. No stated cut-off is given here; in the data, active means fold change permeability below about 0.7 or above about 1.3; inactive means in between. Positions of bridges follow the written chain, without caps; N, C: chain ends. Non-standard residues stand in square brackets, D forms with d. Residues, ends and D or L forms follow the SMILES beside them. hArg = N=C(N)NCCCC[CH](N)C(=O)O; Mpa = O=C(O)CCS
# Assay: modulators of brain endothelial barrier permeability, primary screen, cell-based, FITC-avidin fluorescence, HTS (AID 1963498); further: test concentration not given here
# Conditions: actives lie on both sides
row,Compound,fold change permeability
1,NC(=O)C1CSSCCC(=O)NC(CCCCN=C(N)N)C(=O)NCC(=O)NC(CC(=O)O)C(=O)NC(Cc2c[nH]c3ccccc23)C(=O)N2CCCC2C(=O)N1 (centres undefined) ([Mpa][hArg]GDWPC-NH2; disulfide 1-7; configuration not given here),0.9 (inactive)
2,C[C@@H](c1nc(-c2ccc(C#N)cc2)cs1)[C@](O)(Cn1cncn1)c1cc(F)ccc1F,1.2 (inactive)
3,O=S(=O)(c1cccc2c(Cl)cccc12)N1CCCNCC1,1.1 (inactive)
4,CC(C)Cn1c(=O)n(C)c(=O)c2[nH]cnc21,0.7 (active)
5,C[N+](C)(C)CCOP(=O)(O)OP(=O)([O-])OC[C@H]1O[C@@H](n2ccc(N)nc2=O)C(O)[C@H]1O (some centres undefined),1.1 (inactive)
6,O=c1[nH]ccc2c(O)cccc12,2.2 (active)
7,OCCN1CCN(CCCN2c3ccccc3Sc3ccc(Cl)cc32)CC1,1.2 (inactive)
8,CNCC(O)c1ccc(O)c(O)c1 (centres undefined),0.8 (inactive)
9,Cc1ncc(-c2c[nH]c3ccccc23)o1,1.2 (inactive)
10,CCN(CC)CCOC(=O)c1ccc(N)cc1,0.8 (inactive)
11,NC(=NCc1ccccc1)NC(=O)c1nc(Cl)c(N)nc1N,1 (inactive)
12,CC(=O)N[C@@H](Cc1c[nH]c2ccccc12)C(=O)OCc1cc(C(F)(F)F)cc(C(F)(F)F)c1,0.9 (inactive)
13,O=C1NC(c2cccc([N+](=O)[O-])c2)=CCN1c1ccccc1O,0.9 (inactive)
14,O=[N+]([O-])c1cccc2cn[nH]c12,1 (inactive)
15,CC[N+](CC)(CC)CCOc1cccc(OCC[N+](CC)(CC)CC)c1OCC[N+](CC)(CC)CC,0.8 (inactive)
16,S=C(Nc1ccccc1)Nc1nccs1,1.3 (active)
17,CN1C[C@H](C(=O)N[C@]2(C)O[C@@]3(O)[C@@H]4CCCN4C(=O)[C@H](Cc4ccccc4)N3C2=O)C[C@@H]2c3cccc4[nH]cc(c34)C[C@H]21,1.4 (active)
18,CC1CNCCN1S(=O)(=O)c1cccc2cnccc12 (centres undefined),1.1 (inactive)
19,NC/C=C/C(=O)O,0.8 (inactive)
20,Cc1cc(N)c2ccccc2[n+]1CCCCCCCCCC[n+]1c(C)cc(N)c2ccccc21,1.6 (active)

row,Compound,fold change permeability
1,O=c1c2ccccc2nc2n1CCc1c-2[nH]c2ccccc12,1.8 (active)
2,CC1=C(C(=O)O)N2C(=O)[C@@H](NC(=O)[C@H](N)C3=CCC=CC3)[C@H]2SC1,0.9 (inactive)
3,CCCCS(=N)(=O)CCC(N)C(=O)O (centres undefined),1.1 (inactive)
4,O=C(O)c1cc2cc(Cc3cccnc3)ccc2o1,0.8 (inactive)
5,COC(=O)C1=C(C)NC(C)=C(C(=O)O[C@@H]2CCCN(Cc3ccccc3)C2)[C@@H]1c1cccc([N+](=O)[O-])c1,1.4 (active)
6,C[C@@H](O)[C@H]1C(=O)N2C(C(=O)O)=C(SCCN=CN)C[C@H]12,0.8 (inactive)
7,CCc1c(C)[nH]c2c1C(=O)C(CN1CCOCC1)CC2 (centres undefined),1 (inactive)
8,CC(C)(C)c1ccc(CN2CCN(C(c3ccccc3)c3ccc(Cl)cc3)CC2)cc1 (centres undefined),1.6 (active)
9,CCCn1c(=O)c2[nH]c(C3CCCC3)nc2n(CCC)c1=O,1.5 (active)
10,CC1=C(/C=C/C(C)=C/C=C/C(C)=C/C(=O)O)C(C)(C)CCC1,1.3 (active)
11,C[C@H](Cc1ccc(O)c(O)c1)[C@@H](C)Cc1ccc(O)c(O)c1,1 (inactive)
12,Cc1ccc(S(=O)(=O)Nc2ccccc2N2CCCCC2)s1,1 (inactive)
13,CN(C)CC/C=C1/c2ccccc2Sc2ccc(Cl)cc21,1.1 (inactive)
14,NS(=O)(=O)c1cccc2c1c([N+](=O)[O-])cc1nc(O)c(O)nc12,0.9 (inactive)
15,CC(C)NCC(O)COc1ccc(COCCOC(C)C)cc1 (centres undefined),0.8 (inactive)
16,NC(N)=Nc1nc(CSCC/C(N)=N/S(N)(=O)=O)cs1,0.9 (inactive)
17,OC[C@H]1O[C@H]([S-])[C@H](O)[C@@H](O)[C@@H]1O.[Au+],1.5 (active)
18,Clc1ccc(N2CCN(Cc3c[nH]c4ncccc34)CC2)cc1,1.4 (active)
19,O=C1c2cccc3c2[C@H](CCC3)CN1[C@@H]1CN2CCC1CC2,1.3 (active)
